# Only some compounds are listed: those with a hit (about 2.9% of all), similar ones and a draw of the others.
# Wnt bcat act = activates Wnt/beta-catenin signaling in a reporter cell assay; activator, plate reader; activation, % at 9.35 µM; hit rate 1.2% among 300,000; in the data active means activation above about 30%, passing the limit was not always enough; inconclusive means no clear call, values can overlap the other calls;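 further: 0% = neutral control wells and 100% = positive control wells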
# N-glyco inh = blocks N-linked glycosylation in D54 reporter cells | D54 ERlucT glycosylation luciferase reporter, 24 h; percent of 100 nM tunicamycin response | reporter increase, % at 12.5 µM | hit rate 0.23% among 360,000 | AID 588692;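 active means mean luciferase reporter signal, scaled so untreated is 0 and the glycosylation-blocking control 100, at or above a set limit in every replicate; inconclusive means mean reaches the limit but not every replicate does; inactive means mean below the limit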;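 further: luciferase carries N-glycosylation sites so blocking glycosylation raises the light; 0% = median of neutral control wells and 100% = median of 100 nM tunicamycin wells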
# PfHsp90 yeast 2 = growth inhibition of yeast expressing Plasmodium Hsp90 | inhibition, % at 9.4 µM | hit rate 0.32% among 310,000 | S. cerevisiae expressing PfHsp90, BacTiter-Glo ATP, 48 h; yeast lacking PDR1 and PDR3 efflux regulators;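 active means every replicate shows inhibition above about 80%, whatever the replicate mean, limit read from the data; inconclusive means mean inhibition reaches the set limit but some replicate falls short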;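 further: 0% = DMSO neutral controls and 100% = 20 µM radicicol positive controls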
# NSD2 HMT inh = NSD2 (human) methyltransferase inhibition; hit rate 0.54% among 310,000; AID 743445; NSD2 peptide methylation, AlphaScreen, 120 min; O96028; inhibition, % at 12.5 µM; in the data active means inhibition above about 50%
# TRPM1 prom inh = MITF TRPM1 promoter inhibition in SK-MEL-5 cells | SK-MEL-5 TRPM1 promoter luciferase, 24 h | inhibition, % at 12.5 µM | hit rate 0.83% among 330,000 | AID 488899;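 active means mean inhibition across replicates of 60% or more, whatever share of single replicates reaches that level; inconclusive means some that reach 60%, reason not given; inactive means mean inhibition across replicates below 60%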
# MITF act = MITF TRPM1 promoter activation in melanoma cells. SK-MEL-5 TRPM1-promoter luciferase, 24 h; % of positive control, neutral wells = 0. activation, % at 12.5 µM. hit rate 0.75% among 300,000. AID 588334;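 active means mean activation of at least 80% with every replicate also reaching 80%; inconclusive means mean reaches 80% but some replicate falls short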;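 further: 0% = neutral control wells and 100% = parthenolide positive control wells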
# Active calls of the source: *; u = inconclusive; x = no result shown.
SMILES,Wnt bcat act,N-glyco inh,PfHsp90 yeast 2,NSD2 HMT inh,TRPM1 prom inh,MITF act
COc1ccccc1Nc1ccc2c(O)cc(S(=O)(=O)O)cc2c1,-2,-2,-10,110*,-9,12
O=C(c1cc(F)ccc1F)N1CCCC(c2nc(-c3cccs3)no2)C1 (stereo unspecified),x,x,x,3,x,x
COc1ccccc1-c1nc(COc2ccc(Cl)cc2Cl)no1,54*,-1,6,-1,-148,149*
O=C(c1cccc(Br)c1)N1CCCc2ccccc21,0,0,4,2,0,2
N#CC(C#N)=C1SC(=Nc2ccccc2)C(=Nc2ccccc2)N1c1ccccc1,56*,11,-17,1,-2,3
Cc1ccc(NC(=O)Nc2cccs2)c(Cl)c1,55*,0,3,8,-42,47
O=[N+]([O-])c1cccc(-c2nnc(-c3ccccc3F)o2)c1,49*,-2,-28,-3,-55,x
COC(=O)[C@H](C)NC(=O)[C@@H]1CCCN1C(=O)CNP(=O)(OCc1ccccc1)OCc1ccccc1,x,x,x,-3,x,x
Cc1c(O)ccc(C(=O)CN2CCN(c3ccccc3)CC2)c1O,2,-3,-39,4,-4,6
CN(C(=O)C1CCC(=O)N(Cc2cccc(F)c2)C1)C1CCCCC1 (stereo unspecified),44*,0,-5,-2,-105,98*
N#Cc1ccc(S(=O)(=O)NCC2CCN(C(=O)C(=O)c3cc4ccccc4o3)CC2)cc1,-1,x,x,-2,x,x
CC(C)Cc1nnc(NC(=O)CCC(=O)Nc2ccccc2)s1,-1,8,2,3,3,-4
COc1ccc(NCC(=O)Nc2c(C)cccc2C)cc1S(=O)(=O)N1CCOCC1,-1,3,x,1,x,x
COc1ccc(NC(=O)C2C(c3ccc4c(c3)OCO4)=Nc3ccccc3N2C(C)=O)cc1 (stereo unspecified),35*,x,x,x,x,x
CCOc1ccc(Nc2nc3ccccc3n2C)cc1,27,0,-20,15,-98,95*
S=C(NCc1ccccn1)Nc1cccc(Cl)c1,x,0,-4,-1,4,-5
COc1ccccc1-c1cc(C(=O)N2CCOCC2)no1,29,-3,-39,-5,-105,105*
CN(C(=O)COC(=O)CSc1ccccc1)c1c(N)n(Cc2ccccc2)c(=O)[nH]c1=O,0,0,x,0,x,x
COc1cccc(C(NC(C)=O)c2nc(-c3ccccc3C)cs2)c1 (stereo unspecified),-1,45*,x,15,x,x
COCC(=O)N1C[C@H]2CON(C)[C@H]2C[C@H]1c1cccc(-c2ccc(C#N)cc2)c1,-1,1,-21,x,5,-3
CCc1ccccc1NC(=O)C1CCC(=O)N(c2ccc(OC)cc2)C1c1ccc(OC)cc1 (stereo unspecified),x,x,x,-4,x,x
COc1cc(O)c2c(=O)cc(-c3ccccc3)oc2c1,23,6,-18,x,-93,95*
Cc1ccc(S(=O)(=O)NC(=O)NC(C)c2ccc(F)cc2)cc1 (stereo unspecified),-3,0,22,-3,9,-6
N#Cc1cc(-c2ccc(Cl)cc2)cnc1Sc1ccccc1,x,-5,24,-5,2,2
COc1cccc(C(=O)C2=NN(C(C)=O)CC2c2ccco2)c1 (stereo unspecified),3,-1,-19,3,-6,9
SMILES,Wnt bcat act,N-glyco inh,PfHsp90 yeast 2,NSD2 HMT inh,TRPM1 prom inh,MITF act
S=C(c1ccc(-c2ccc(Br)cc2)o1)N1CCCCC1,46*,-4,17,2,-69,72
CC(C)Cc1nnc(NC(=O)Nc2ccccc2)s1,38*,-3,4,-2,-97,96*
Cc1nn(CC(C)C)c(Cl)c1C(=O)N(c1ccc(Cl)cc1F)S(C)(=O)=O,-4,26*,5,-3,4,-4
Cc1ccc(C(=O)Nc2ccc(N3CCCCC3)cc2)cc1,u,-5,13,x,-101,106*
O=C(CSc1nnc(-c2ccncc2)o1)Nc1cc(F)ccc1F,33*,-3,13,x,-59,59
CCOC(=O)C1=C(CC)Nc2ccccc2N=C1NC(=O)Nc1ccc(Cl)c(Cl)c1,-7,-3,104*,-1,-2,-1
NC(=O)c1cc([N+](=O)[O-])ccc1NCc1ccc(N)cc1,-7,-1,11,x,79*,-76
Cc1cccc(C)c1OCC(=O)Nc1ccc2c(c1)C(=O)NC2=O,0,2,3,2,0,-2
